Calb biofilm kill = kills Candida albicans biofilms; inhibition, % at 6 µM; 85,000 tested, 0.14% active; AID 834; C. albicans biofilm + clotrimazole, Alamar Blue;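 active means inhibition above 20%; inactive means inhibition below 20%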;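 further: preformed 24 hr biofilms exposed to compound for 48 hr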
GALR2 ag = GALR2 (human) receptor agonism; O43603; GALR2-expressing cells, agonist activation read-out; activation, % (no concentration beside the values); 140,000 tested, 0.48% active; in the data active means activation above about 5%, passing the limit was not always enough
Target sequence (O43603 whole entry, looked up): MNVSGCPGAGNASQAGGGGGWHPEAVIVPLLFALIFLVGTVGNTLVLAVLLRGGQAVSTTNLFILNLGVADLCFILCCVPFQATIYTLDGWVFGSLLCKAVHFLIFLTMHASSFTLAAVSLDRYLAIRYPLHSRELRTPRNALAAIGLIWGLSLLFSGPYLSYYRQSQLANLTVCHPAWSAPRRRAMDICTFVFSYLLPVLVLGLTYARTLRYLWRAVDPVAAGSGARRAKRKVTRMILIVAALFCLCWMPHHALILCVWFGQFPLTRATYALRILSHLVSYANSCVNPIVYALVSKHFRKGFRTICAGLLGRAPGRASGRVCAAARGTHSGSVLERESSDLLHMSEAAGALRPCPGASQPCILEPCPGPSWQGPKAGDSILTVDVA
GALR2 antag = antagonists of human galanin receptor 2 (GALR2); O43603; GALR2-expressing cells, antagonist mode; inhibition, % at 4 µM; 140,000 tested, 0.39% active; in the data active means inhibition above about 27%;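 further: cells stimulated with galanin 1-16 at roughly its EC80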
S1P2 blocker = S1P2 (human) receptor antagonism; cell-based S1P2 antagonist assay, inhibition at 5 uM; inhibition, % at 5 µM; 97,000 tested, 0.21% active; AID 736; in the data active means inhibition above about 45%;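 further: CRE beta-lactamase reporter cells expressing human S1P2 stimulated with S1P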
Target sequence (O95136 whole entry, looked up): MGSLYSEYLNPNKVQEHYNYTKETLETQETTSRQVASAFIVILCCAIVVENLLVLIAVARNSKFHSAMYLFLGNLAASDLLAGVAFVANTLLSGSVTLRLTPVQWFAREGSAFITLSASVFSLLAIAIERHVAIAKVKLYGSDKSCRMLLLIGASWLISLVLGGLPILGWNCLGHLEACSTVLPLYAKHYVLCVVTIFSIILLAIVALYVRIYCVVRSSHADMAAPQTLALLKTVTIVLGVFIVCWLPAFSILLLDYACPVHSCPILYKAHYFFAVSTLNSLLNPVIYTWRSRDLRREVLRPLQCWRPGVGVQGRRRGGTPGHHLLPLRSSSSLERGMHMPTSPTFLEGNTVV
Phagocytosis inh = inhibitors of macrophage phagocytosis. J774A.1 macrophage IgG-bead phagocytosis, imaging. inhibition, % at 5 µM. 110,000 tested, 0.07% active;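 active means inhibition above the mean of the plate negative controls plus 5 SD, cut at about 13% in these data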;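 further: phagocytic index as fraction of beads internalized from green versus red external bead signal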
S1P2 agonist = agonists of human S1P2 receptor; O95136; S1P2-expressing cell line, agonist reporter read-out; activation, % at 4.5 µM; 97,000 tested, 0.46% active; AID 729; in the data active means activation above about 16%
Each line names hits and unclear results; the compound was inactive in the other large screens; [ ] = remark or other dose. An excerpt weighted towards active compounds, which were near 1.3% of everything screened.

CCCCCCn1c2c(c(=N)c3c1CCC3)CCC2	none
O=S(=O)(N/N=C\c1cn(-c2ccccc2)nc1-c1ccccc1)c1ccccc1	none (no result: Calb biofilm kill, Phagocytosis inh)
CN1C(=O)CS(=O)c2ccc(C(=O)NCCC3=CCCCC3)cc21 (stereo not drawn)	Calb biofilm kill 21
COc1ccc(NC(=O)CSc2nc3sc(C)c(C)c3c(=O)n2Cc2ccco2)cc1	none
CCC(=O)N1CCN(c2ccc(NC(=O)c3cc4ccccc4o3)cc2Cl)CC1	S1P2 blocker 51.2
COc1cccc(/C=N/N2CCN(c3ccncc3S(=O)(=O)N3CCCCC3)CC2)c1	none (no result: Calb biofilm kill, S1P2 blocker, S1P2 agonist)
O=C(Nc1ccc(N2CCN(C(=O)c3ccccc3)CC2)c(Cl)c1)c1ccco1	none
O=C(NN=C1CCCCCC1)c1cn(-c2ccccc2)nc1-c1ccccc1	none (no result: Calb biofilm kill, S1P2 blocker, S1P2 agonist)
Cc1ccc(S(=O)(=O)N2CC3(C)CN(S(=O)(=O)c4ccc(C)cc4)CC(C)(C2)C3O)cc1 (stereo not drawn)	GALR2 ag 5.0 (no result: S1P2 blocker, S1P2 agonist)
Clc1ccc(-n2ncc3c(NCC4CCCO4)ncnc32)cc1 (stereo not drawn)	Calb biofilm kill 23 (no result: S1P2 blocker, S1P2 agonist)
Cc1cc(-c2cc(-c3ccc(Cl)cc3)nc(N)c2C#N)co1	GALR2 ag 9.9, S1P2 agonist 19 (no result: Phagocytosis inh)
CCOCCCNc1nc(=S)[nH]c2cc(OC)c(OC)cc12	S1P2 agonist 448.9
O=C(NCc1ccccc1)c1ccco1	none (no result: Phagocytosis inh)
COc1cc(/C=c2/sc3nc(-c4ccccc4)c(-c4ccccc4)n3c2=O)cc(OC)c1OC	none (no result: Calb biofilm kill, S1P2 blocker, Phagocytosis inh, S1P2 agonist)
CCCc1nc2c(=O)n(C)c(=O)[nH]c2n1CCC	none
COc1cc2[nH]c(=O)n(Cc3ccc(C(=O)NC4CCCC4)cc3)c(=O)c2cc1OC	Calb biofilm kill 23.5
Clc1ccc(NCn2cncn2)nc1	none
COc1ccc(N=c2oc3cc(O)ccc3cc2C(=O)NCC2CCCO2)cc1 (stereo not drawn)	GALR2 ag 15.6, S1P2 agonist 18.1
COc1ccc(C(=O)/C=C/c2cn(CN3CCN(C)CC3)c3ccccc23)cc1	none
COc1cc2c(cc1OC)C(c1ccc(-c3ccc(Cl)cc3Cl)o1)=NCC2	S1P2 agonist 34 (no result: Calb biofilm kill, Phagocytosis inh)
CCOC(=O)c1cc2ccc(OC)c(OC)c2c(=O)s1	S1P2 agonist 109
O=C(Nc1ccc2nc(-c3cccs3)[nH]c2c1)c1cccs1	none
O=C(Nc1nccs1)C1CCCN(S(=O)(=O)c2cccnc2)C1 (stereo not drawn)	none
COc1ccccc1C1CC(c2cccs2)=Nc2ccccc2S1 (stereo not drawn)	none
CCCCCCc1cc2cc(-c3nnc(-c4ccccc4O)o3)c(=O)oc2cc1O	GALR2 ag 18 (no result: Calb biofilm kill, S1P2 blocker, S1P2 agonist)
Cc1c(Cc2ccccc2)c(=O)oc2c(CN(C)C)c(O)c(Cl)cc12	GALR2 ag 8.3 (no result: S1P2 blocker, Phagocytosis inh, S1P2 agonist)
CC(C)n1c(=NC(=O)c2ccco2)c(C#N)cc2c(=O)n3ccccc3cc21	GALR2 ag 6.3 (no result: Calb biofilm kill, S1P2 blocker, Phagocytosis inh, S1P2 agonist)
CCCn1c(C(=O)OC)cc2c1ccn2-c1ccc(F)cc1	GALR2 ag 5.6 (no result: Phagocytosis inh)
Cn1c(C(=O)N2CCCC2)cc2c(=O)n(C)c3ccccc3c21	S1P2 agonist 21.2
Nc1cccc(C(=O)Nc2ccco2)c1	none (no result: Calb biofilm kill)
CCn1c(N)c(C(=O)NCC2CCCO2)sc1=S (stereo not drawn)	none (no result: Calb biofilm kill)
CCN(CC)Cc1c(O)c(Cl)cc2c(C)c(C)c(=O)oc12	none
COc1ccc(/C=C2\CCc3ccccc3C2=O)cc1Cn1cccn1	none (no result: Calb biofilm kill)
CCOC(=O)c1sc(NC(=S)NC(=O)c2ccco2)nc1C	none (no result: Calb biofilm kill, S1P2 blocker, S1P2 agonist)
CCOC(=O)CCc1c(C)c2ccc(O)cc2oc1=O	none
COc1cccc(C2C3=C(CCCC3=O)Nc3nc(-c4cc(OC)c(OC)c(OC)c4)nn32)c1 (stereo not drawn)	S1P2 agonist 17.5
Cn1c(=O)[nH]c(=O)c2[nH]c(N(Cc3ccccc3)Cc3ccccc3)nc21	S1P2 blocker 56.0
Cc1ccc(NC(=O)c2ccc(CN3CCc4ccccc4C3)cc2)cc1	none (no result: Calb biofilm kill)
COc1ccccc1CNC(=O)c1cn(C)c(=O)c2cc(OC)c(OC)cc12	none
CCOc1cc(CNCCc2ccc(S(N)(=O)=O)cc2)ccc1OCc1ccc(Cl)cc1	S1P2 blocker 61 (no result: Calb biofilm kill, Phagocytosis inh)
O=C(O)CSc1nnc(Cn2nnc3ccccc32)n1CCc1ccccc1	none
Cc1ccccc1NC(=O)c1cc(S(=O)(=O)N2CCOCC2)ccc1F	none (no result: S1P2 blocker, S1P2 agonist)
CCCNC(=O)c1c(N)n(-c2ccc3c(c2)OCO3)c2nc3ccccc3nc12	none
CCCCC(CCC(=O)Nc1ccccc1C(=O)OCC)C(=O)O (stereo not drawn)	none
CN(C)c1ccc(/C=N/NC(=O)CN(c2ccccc2Cl)S(C)(=O)=O)cc1Br	S1P2 agonist 17 (no result: Calb biofilm kill, Phagocytosis inh)
O=S(=O)([N-]c1nc2ccccc2nc1-[n+]1ccccc1)c1ccc(Cl)cc1	none (no result: Calb biofilm kill, Phagocytosis inh)
COc1ccc(/C=C/C(=O)c2cc(F)ccc2OC(=O)c2ccc(OC)c(OC)c2)cc1OC	none (no result: Calb biofilm kill, S1P2 blocker, S1P2 agonist)
Cc1ccc(S(=O)(=O)NCC(=O)N(CC(=O)NCC2CCCO2)Cc2ccccc2)cc1 (stereo not drawn)	Calb biofilm kill 20.2
Nc1c(C(=O)NCc2ccc(F)cc2)c2nc3ccccc3nc2n1CCCN1CCOCC1	GALR2 ag 41, S1P2 agonist 45
CCCOC(=O)c1[nH]c2c(c1C)C(=O)CC(c1ccc(OC)c(OC)c1)C2 (stereo not drawn)	GALR2 ag 5.2 (no result: S1P2 blocker, S1P2 agonist)
O=C(Nc1nccs1)C1CCN(S(=O)(=O)c2cccnc2)CC1	Calb biofilm kill 21 (no result: GALR2 ag, GALR2 antag, S1P2 blocker, S1P2 agonist)
COc1ccc(C2C(C#N)=C(N)Oc3n[nH]c(-c4ccccn4)c32)c(OC)c1OC (stereo not drawn)	none
CCc1ccc2[nH]c3nc(SCC(=O)NNC(=O)c4ccc(C(C)(C)C)cc4)nnc3c2c1	S1P2 agonist 17 (no result: Calb biofilm kill)
Cc1cccc(-n2c(SCc3cc(=O)n4ccsc4n3)nc3ccccc32)c1	S1P2 agonist 26 (no result: Phagocytosis inh)
O=c1oc2ccccc2cc1NCc1ccccc1O	Calb biofilm kill 22.3
CCCCCCc1cc2cc(-c3nnc(-c4ccccc4OC)o3)c(=O)oc2cc1O	none
Cc1cccn2c(=O)c3cc(C#N)c(=NC(=O)c4ccncc4)n(Cc4ccco4)c3nc12	none (no result: GALR2 ag, GALR2 antag, S1P2 blocker, Phagocytosis inh, S1P2 agonist)
Cc1ccc(CSc2nnc(-c3ccco3)n2N)cc1	S1P2 agonist 25.8
CN(C)S(=O)(=O)c1cccc(-c2nn(-c3ccccc3)cc2/C=C(\C#N)c2nc3ccccc3[nH]2)c1	GALR2 ag 7.3 (no result: Calb biofilm kill, S1P2 blocker, S1P2 agonist)
CCn1c(C)cc(/C=C2/NC(=O)N(CC(=O)Nc3cccc(C)c3)C2=O)c1C	GALR2 ag 8.0 (no result: Calb biofilm kill, S1P2 blocker, S1P2 agonist)
COc1ccc(NC(=O)CN(C)CC(=O)Nc2ccccc2SC)cc1	none (no result: Calb biofilm kill, S1P2 blocker, S1P2 agonist)
CCCS(=O)(=O)c1nc(S(=O)(=O)c2ccc(C)cc2)c(NCc2ccco2)s1	none (no result: Calb biofilm kill, S1P2 blocker, S1P2 agonist)
COc1cc(-c2nnc3n2N=C(c2ccccc2)CS3)cc(OC)c1OC	S1P2 agonist 34.3
O=C(CSc1nnc(-c2cccnc2)o1)Oc1ccccc1	Phagocytosis inh 26.4[artifact] (no result: Calb biofilm kill)
[O-][N+]12CC[N+]([O-])(CC1)c1ccccc12	none
O=C(N/N=C\c1cc(Cl)ccc1O)c1ccc(S(=O)(=O)N2CCCCC2)cc1	GALR2 ag 6.9 (no result: Calb biofilm kill, S1P2 blocker, Phagocytosis inh, S1P2 agonist)
Clc1ccc(C2=Nn3c(nnc3-c3n[nH]c4c3CCC4)SC2)cc1Cl	GALR2 ag 5.2 (no result: Calb biofilm kill, Phagocytosis inh)
